Test system: Vero E6 infected with SARS-CoV-2
Test: inhibition of SARS-CoV-2 cytopathic effect; higher = more antiviral protection, active = above 15
Details: 48 h

Measured: inhibition of SARS-CoV-2 cytopathic effect

NCc1cc(O)no1 [muscimol]
inactive: 1 nM -0.61% | 8.33 nM 0.05% | 100 nM 2.35% | 833.33 nM 0.14% | 10000 nM 0.49%

Nc1ncnc2c1ncn2[C@@H]1O[C@H](C[C@@H](N)CC[C@H](N)C(=O)O)[C@@H](O)[C@H]1O [sinefungin]
inactive: 1 nM -10.5% | 8.33 nM -10.2% | 100 nM -10% | 833.33 nM -7.77% | 10000 nM -7.24%

CCOC(=O)[C@H](CCc1ccccc1)N[C@@H](C)C(=O)N(CC(=O)O)C1Cc2ccccc2C1 [delapril]
inactive: 1 nM -1.82% | 8.33 nM 0.71% | 100 nM 2.57% | 833.33 nM 2.28% | 10000 nM -1.55%

C[C@H]1C[C@H]2[C@@H]3CCC4=CC(=O)C=C[C@]4(C)[C@H]3C(=O)C[C@]2(C)[C@@]1(O)C(=O)CO [Betapar (Meprednisone)]
inactive: 1 nM 0.88% | 8.33 nM 0.92% | 100 nM 2.1% | 833.33 nM 0.12% | 10000 nM 4.2%

COc1cccc(OC)c1-c1cc(C(=O)N[C@@H](CC(C)C)C(=O)O)nn1-c1ccnc2cc(Cl)ccc12
inactive: 1 nM 2.48% | 8.33 nM 1.4% | 100 nM -0.45% | 833.33 nM -0.64% | 10000 nM -0.46%

CNC(=O)c1ccc2cc([C@@]3(O)CCn4cncc43)ccc2c1 [orteronel]
inactive: 1 nM 3.23% | 8.33 nM 3.01% | 100 nM 4.35% | 833.33 nM 3.1% | 10000 nM 2.53%

COc1cc2c(cc1OC)CC(=O)N(CCCN(C)C[C@H]1Cc3cc(OC)c(OC)cc31)CC2 [ivabradine]
inactive: 1 nM -0.16% | 8.33 nM -0.37% | 100 nM -0.32% | 833.33 nM -1.75% | 10000 nM -1.11%

From the supplement of paper PMC13380429
